Bioassay records (PubChem BioAssay)
Most compounds without a hit are left out; they make up all but 18% or so of the library.
PLK1 PBD block = inhibitors of human PLK1 polo-box domain binding; AID 720504; P53350; Plk1 PBD binding of FITC phosphopeptide, fluorescence polarization; actives 2.8% (n = 360,000); Potency, µM, inactives show max response, negative = inhibition, usual class: inhibitors; further: series mostly up to about 57 µM; nearly all actives have a fitted effect of over 65% in size
KAT2A inh = inhibitors of human GCN5L2 histone acetyltransferase. Q92830. GCN5L2 HAT assay, ThioGlo1 CoA-SH fluorescence. AID 504327. actives 0.21% (n = 390,000). Potency, µM (titrated, usually from 58.9 µM), without a hit: at the highest dose activity change, negative = inhibition, actives largely listed as inhibitors
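Enzyme at 20nM final was mixed with library compounds for 15 min at room temperature. Peptide H3(1-25) at 75uM, acetyl-CoA at 70uM and ThioGlo1 at 50uM were then added. Plates were read immediately and after 20 min (Ex340nm/Em540nm).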
TDP1 cell CPT = DT40-hTDP1 cell growth loss with CPT; AID 686979; Potency, µM (doses to about 46.2 µM), for inactives: top-dose activity change, negative = growth inhibition, hits mostly inhibitors; actives 12% (n = 420,000); chicken DT40 Tdp1-/-;hTDP1 cells + 20 nM CPT, ATP luminescence, 48 h; further: nearly all actives have a fitted effect of over 55% in size
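Chicken DT40 Tdp1-/- cells stably complemented with human TDP1 were seeded at 400 cells/well in medium containing 20 nM camptothecin, exposed to pin-transferred compounds, and grown at 37 °C for at least 48 hr. Viability was read as ATP luminescence.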
TDP1 cell noCPT = qHTS for Inhibitors of human tyrosyl-DNA phosphodiesterase 1 (TDP1): qHTS in cells in absence of CPT. DT40 Tdp1-/- hTDP1 cells, no CPT, ATP luminescence, 48 h. Potency, µM (series often up to 46.2 µM), inactives show at the top dose activity change, negative = growth inhibition, actives largely listed as inhibitors. actives 15% (n = 420,000); further: nearly all actives have a fitted effect of over 55% in size
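Seeded 400 DT40-hTDP1 cells/well (vehicle DMSO, no 20 nM CPT); pinned compounds; ≥48 hr at 37 °C; CellTiter-Glo luminescence as viability measure.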
TDP1 block = blocks human tyrosyl-DNA phosphodiesterase 1 | recombinant TDP1, AlphaScreen DNA substrate cleavage | Potency, µM (top dose mostly 130 µM), for inactives: top-dose activity change, negative = inhibition, hits mostly inhibitors | AID 485290 | Q9NUW8 | actives 0.28% (n = 350,000); further: nearly all actives have a fitted effect of over 40% in size
Target sequence (Q9NUW8 whole entry, looked up): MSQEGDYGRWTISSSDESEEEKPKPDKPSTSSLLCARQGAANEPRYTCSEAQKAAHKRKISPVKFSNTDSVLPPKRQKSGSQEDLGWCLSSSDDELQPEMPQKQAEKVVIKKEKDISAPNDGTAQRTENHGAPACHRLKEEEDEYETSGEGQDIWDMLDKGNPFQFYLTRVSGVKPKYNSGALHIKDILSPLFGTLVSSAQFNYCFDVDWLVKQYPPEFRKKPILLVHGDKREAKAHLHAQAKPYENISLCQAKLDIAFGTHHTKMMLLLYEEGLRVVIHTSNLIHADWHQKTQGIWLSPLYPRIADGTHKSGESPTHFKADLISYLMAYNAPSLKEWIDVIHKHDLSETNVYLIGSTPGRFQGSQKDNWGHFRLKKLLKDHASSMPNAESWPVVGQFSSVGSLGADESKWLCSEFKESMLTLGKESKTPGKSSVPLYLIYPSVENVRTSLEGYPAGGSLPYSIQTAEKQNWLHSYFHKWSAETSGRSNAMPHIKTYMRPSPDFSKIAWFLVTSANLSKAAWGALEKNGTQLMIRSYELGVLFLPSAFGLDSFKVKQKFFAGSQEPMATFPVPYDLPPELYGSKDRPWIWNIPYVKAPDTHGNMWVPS
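E. coli-derived human Tdp1, 1 nM final. Cpd preinc 15 min RT; substrate 15 nM final, 5 min RT; AS bead mix 10 ug/ml final, 10 min RT. Signal loss = tyrosine-FITC cleavage. No-enzyme wells = max signal.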
VDR inhibitor = blocks the human vitamin D receptor; P11473; VDR-SRC2-3 peptide fluorescence polarization, 2 h; Potency, µM, for the others: max response, negative = inhibition, hits mostly inhibitors; actives 0.93% (n = 400,000); AID 504847
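The screen uses fluorescence polarization to detect compounds that interfere with recruitment of the SRC2-3 coactivator peptide to VDR; plates are read after 2 h at room temperature.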
The depositor's hits bear a star; u = inconclusive; x = no result given; [ ] = remark or other dose. The call rests on the fitted dose curve; in most records, active means well fitted curve in the direction sought with a large enough effect; inconclusive means small, poorly fitted or top-dose-only effect, or another doubt; inactive means no such curve, though single readings can be large; an effect the other way counts as inactive or inconclusive. On the % scale 0 is the no-effect control and ±100 the full control effect; potency means the concentration at half of the fitted maximal effect.

SMILES	PLK1 PBD block	KAT2A inh	TDP1 cell CPT	TDP1 cell noCPT	TDP1 block	VDR inhibitor
CC(C)(C)OC(=O)N1CCN(C(=O)c2[nH]cnc2C(=O)Nc2ccc(Cl)cc2)CC1	-2%	-7%	u	u	2%	-16%
O=C(Cc1ccc(S(=O)(=O)N2CCCCC2)s1)Nc1ccc(F)c(F)c1	3%	-6%	16µM*	23µM*	-3%	3%
O=C1NCCN1CCN1CCC(c2cn(-c3ccc(F)cc3)c3ccc(Cl)cc23)CC1	x	x	3µM*	2.7µM*	x	x
CCCN1CCN(C(=O)c2cc(COc3ccc(F)c(F)c3)on2)CC1	-8%	-2%	-27%	1%	4%	-18%
Cc1ccc(C)c(Cn2c(=O)n(C(C)C)c(=O)c3oc4ccccc4c32)c1	x	0%	9%	-2%	-3%	-8%
O=C(Nc1ccc(Cl)cc1)Nc1ccon1	-2%	-3%	18µM*	15µM*	2%	-3%
O=C1c2ccccc2C(=O)c2c1ccc1c(=O)n(C3CCCCC3)[nH]c21	-9%	-19%	u	23µM*	8%	-14%
COc1ccc(NC(=O)c2ccco2)cc1NC(=O)c1cccc(C)c1OC	x	-9%	21µM*	12µM*	4%	u
CN(C)CCN(C(=O)c1ccc2c(c1)OCCO2)c1nc2ccc(Cl)cc2s1	-3%	-9%	u	u	2%	8%
COC(=O)[C@H](C)NS(=O)(=O)C1CC1	x	x	-4%	-20%	x	x
Cc1cc2ccccn2c1C(=O)c1cccc([N+](=O)[O-])c1	-10%	-4%	u	u	8%	-4%
COc1cc(C(=S)N2CCOCC2)ccc1OS(=O)(=O)c1ccc(Cl)cc1	u	-11%	u	u	x	-13%
COc1cc(C(=S)N2CCOCC2)cc(OC)c1OS(=O)(=O)c1ccc(Cl)cc1	13µM*	-10%	u	u	x	89µM*
CC(=C\c1ccccc1)/C=C1/SC(=O)N(CCCC(=O)Nc2ccc(C(=O)O)cc2)C1=O	-13%	2%	-7%	u	1%	-1%
COc1cccc(-n2c(=O)c3sc4ccccc4c3n(CC(=O)Nc3ccccc3OC)c2=O)c1	x	5%	9.2µM*	15µM*	-1%	-7%
Cc1occc1-c1nnc(SCC(=O)NC2CCC(C)CC2)o1 (stereo not given)	-5%	-3%	-20%	u	2%	-6%
CCOC(=O)C1=NNC(C(=O)OCC)C1c1ccccc1 (stereo not given)	-8%	x	u	2%	x	-8%
COC(=O)C1CCN(C(=O)COC(=O)c2oc3ccc(OC)cc3c2C)CC1	8%	-4%	-18%	-25%	1%	11%
Cc1cc(Cl)ccc1OCC(=O)NNC(=O)c1cnccn1	-10%	0%	10µM*	23µM*	7%	1%
COc1ccc(-c2nc3sc(CCNC(=O)c4ccc(Br)o4)c(C)n3n2)cc1	x	-9%	16µM*	16µM*	8%	8%
CCNC(=O)c1ccc2nc(-c3ccccc3)c(-c3ccccc3)nc2c1	x	x	11µM*	11µM*	2%	2%
CCc1ccc(C2=CC(c3cc(Br)ccc3F)n3ncnc3N2)cc1 (stereo not given)	-18%	u	23µM*	18µM*	3%	-7%
COc1ccc(/C=C2/C(=O)ON=C2C)cc1Cl	2.1µM*	2%	u	u	x	u
COc1cc(C(=O)NCC(c2cccs2)N2CCOCC2)ccc1OCc1ccc(Cl)cc1 (stereo not given)	-3%	x	6.5µM*	3.7µM*	x	x
C=C1C(=O)O[C@H]2C[C@]3(C)C([C@@H](OC(=O)/C(C)=C/C)[C@H]12)[C@](C)(O)CC[C@H]3O (stereo not given in full)	-15%	2%	15µM*	8.2µM*	x	-12%
SMILES	PLK1 PBD block	KAT2A inh	TDP1 cell CPT	TDP1 cell noCPT	TDP1 block	VDR inhibitor
O=C1Nc2ccccc2SC(c2ccccc2)C1O (stereo not given)	u	-22%	23µM*	u	u	-10%
CCCCC(CC)CO (stereo not given)	-9%	-8%	u	-4%	0%	-8%
Cc1ccc(N(CC(O)Cn2c3ccccc3c3ccccc32)S(=O)(=O)c2ccc(F)cc2)cc1 (stereo not given)	x	-4%	u	21µM*	x	0%
C=CCNC(=O)Cn1c(=O)c2c(ncn2CCC(C)C)n(Cc2ccccc2)c1=O	-4%	-3%	2%	-28%	-15%	16%
CCOc1ccccc1CN1CCNC(=O)C1CC(=O)NC1CCCCCCC1 (stereo not given)	-14%	x	29µM*	u	x	11%
c1ccc(C[n+]2cccc3c4ccccc4ccc32)cc1	-1%	-2%	3.7µM*	3.7µM*	5%	2%
N#CCCn1nc(-c2ccccc2)c2ccccc2c1=O	-1%	-1%	0%	13%	x	-7%
COCCCNC(=O)CN1C(=O)c2cccnc2Sc2ccccc21	x	1%	-7%	-9%	-1%	10%
O=C1Nc2ccccc2C(=O)N2C[C@@H](O)C[C@H]12	-16%	u	30%	3%	x	2%
COc1ccc(-c2nnc3sc(C(C)N4C(=O)c5ccccc5C4=O)nn23)cc1 (stereo not given)	24µM*	-7%	u	-12%	-5%	u
Cc1cccc(-n2nnc(-c3nc(-c4ccccc4)no3)c2N)c1C	x	2%	-11%	-23%	0%	1%
CC(=O)N1CCN(C(=O)c2ccc(Cl)c(S(=O)(=O)N3CCCCCC3)c2)CC1	-10%	-4%	0%	-3%	1%	-10%
CC(=O)c1sc(N/N=C/c2cccc(O)c2)nc1C	-5%	-20%	26µM*	12µM*	x	-22%
COc1ccc(-c2nc3cnc(N4CCNCC4)nc3n(CCC#N)c2=O)cc1	x	u	u	u	x	2%
Cc1ccc(NC(=O)C2CCN(c3nnc(C)c4c(C)n(-c5ccccc5)nc34)CC2)c(Cl)c1	x	-8%	13µM*	u	0%	7%
CC[n+]1c(-c2ccc(C)cc2)csc1Nc1c(C)n(C)n(-c2ccccc2)c1=O	-2%	38%	15µM*	12µM*	8%	-11%
COc1cccc(/C=N/NC(=O)C(C)n2nnc3ccccc32)c1 (stereo not given)	19µM*	0%	u	u	3%	u
